Source: PubChem BioAssay
The entries come from a sample that favours hits as a whole.
Dicer inh – blocks human Dicer maturation of pre-miR-21. hit rate 6% among 47,000. Q9UPY3. AID 1347074. cat-ELCCA pre-miR-21 Dicer processing, chemiluminescence; hits give high values. z-score at 25 µM; in the data active = z-score above about 3, passing the limit was not always enough;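 note: plate controls were vehicle for no effect and no enzyme for full effect; higher signal means more uncleaved substrate so more Dicer inhibition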
Numbers without * were called inactive.

SMILES | Dicer inh
O=C1CSC(=Nc2cc(Cl)c(Cl)cc2Cl)N1CCc1ccccc1 | 3.3*
Cc1cc(NS(=O)(=O)c2cc(Cl)cc(Cl)c2)no1 | -1.8
CCCCOC(=O)c1cc([N+](=O)[O-])cc2c1-c1ccc([N+](=O)[O-])cc1/C2=N\O | -0.47
CC(=O)Oc1ccc2c(C)cc(=O)oc2c1 | -0.41
ONC(=Nc1cc(Cl)cc(Cl)c1)c1ccccc1 | 3*
COc1nc(-c2ccc(Cl)cc2)ccc1-c1noc(C(C)C)n1 | 0.92
CCOC(=O)C1=C(C)NC2=C(C(=O)CC(C)(C)C2)C1c1ccc(OC)cc1 (centres undefined) | -1.1
COc1ccc2c(=O)cc(-c3ccccc3)oc2c1 | -0.36
CCOC(=O)Nc1nc2ccc(OC)cc2s1 | 5.7
Cc1cc(C)c2nc(NCc3ccccc3O)sc2c1 | 2.9
CSC(=NC#N)N1CCC(C(=O)c2ccccc2)CC1 | -0.6
Cc1nc2ccc(Br)cc2c(=O)o1 | -0.27
Cc1cccc(Oc2coc3cc(OC(=O)c4cccnc4)ccc3c2=O)c1 | -0.67
O=C(c1nc(SCc2cccc(F)c2)n2ccccc12)C(F)(F)F | 0.76
Cc1cc(S(=O)(=O)Nc2cccnc2)c(C)cc1Cl | -0.28
